{"source": "ChEMBL document CHEMBL1961873", "about": "“Compounds: GSK PKIS; Assays: Nanosyn kinase panel” (2012)", "data": [{"target": "Tyrosine-protein kinase Srms (Homo sapiens) (UniProt Q9H3Y6)", "sequence (Q9H3Y6 whole entry)": "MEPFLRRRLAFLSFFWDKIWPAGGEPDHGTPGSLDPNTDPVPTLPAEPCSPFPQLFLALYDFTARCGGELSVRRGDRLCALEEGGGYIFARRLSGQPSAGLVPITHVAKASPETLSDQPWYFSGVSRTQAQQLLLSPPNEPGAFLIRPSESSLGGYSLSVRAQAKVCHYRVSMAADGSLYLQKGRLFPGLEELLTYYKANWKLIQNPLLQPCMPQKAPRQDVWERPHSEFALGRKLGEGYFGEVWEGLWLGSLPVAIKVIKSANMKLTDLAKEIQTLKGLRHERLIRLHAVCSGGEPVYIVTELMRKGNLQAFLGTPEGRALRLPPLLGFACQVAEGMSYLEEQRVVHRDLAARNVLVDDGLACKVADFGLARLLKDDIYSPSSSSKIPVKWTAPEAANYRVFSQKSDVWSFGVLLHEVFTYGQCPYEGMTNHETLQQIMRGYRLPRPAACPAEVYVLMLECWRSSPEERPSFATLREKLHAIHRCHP", "conditions": "at 0.1 µM", "units": {"inhibition": "%"}, "values": [{"smiles": "Nc1ncnc2occ(-c3ccc(NC(=O)Nc4cc(C(F)(F)F)cc(C(F)(F)F)c4)cc3)c12", "inhibition": -0.11}, {"smiles": "CCn1c(-c2nonc2N)nc2c(N3CCCC3)nccc21", "inhibition": 0.27}, {"smiles": "CCn1c(-c2nonc2N)nc2cnc(Oc3cccc(NC(=O)c4ccc(OCCN5CCOCC5)cc4)c3)cc21", "inhibition": -0.56}, {"smiles": "COc1ccccc1Nc1ncc(-c2ccccc2)o1", "inhibition": -1.24}, {"smiles": "Cc1cccc(-c2n[nH]cc2-c2ccc3ncccc3n2)n1", "inhibition": 0.03}, {"smiles": "CC1=C(C(=O)Nc2ccc3[nH]ncc3c2)C(c2ccc(F)cc2)NC(=O)N1", "note": "(stereo not drawn)", "inhibition": 0.2}, {"smiles": "CCCN1CCC=C(c2ccc(Nc3nc(Nc4ccccc4C(N)=O)c4cc[nH]c4n3)c(C)c2)C1", "inhibition": -3.15}, {"smiles": "CS(=O)(=O)Nc1ccc(N/C=C2\\C(=O)Nc3ccccc32)cc1", "inhibition": -2.57}, {"smiles": "CCN1CCC(CC(=O)Nc2n[nH]c3nc(-c4cccs4)c(Br)cc23)CC1", "inhibition": -1.72}, {"smiles": "CS(=O)(=O)CCNCc1ccc(-c2ccc3ncnc(Nc4ccc(OCc5cccc(F)c5)c(C(F)(F)F)c4)c3c2)o1", "inhibition": -1.21}, {"smiles": "COc1ccc(-c2nn3ncccc3c2-c2ccnc(Nc3ccc(Cl)c(C(F)(F)F)c3)n2)cc1", "inhibition": 0.23}, {"smiles": "c1cnn2ncc(-c3ccnc(Nc4ccc5c(c4)OCCO5)n3)c2c1", "inhibition": -0.57}, {"smiles": "CCn1c(-c2nonc2N)nc2cncc(C(=O)N3CC[C@H](N)C3)c21", "inhibition": 0.37}, {"smiles": "NCc1ccc(-c2nc(-c3ccc(Cl)c(O)c3)c(-c3ccncc3)[nH]2)cc1", "inhibition": 3.6}, {"smiles": "COc1cc2ncn(-c3cc(OCc4ccccc4C(F)(F)F)c(C(N)=O)s3)c2cc1OC", "inhibition": -2.2}, {"smiles": "COc1ccc(-c2ccncc2)cc1C(N)=O", "inhibition": -0.54}, {"smiles": "Cc1cc(O)cc(C)c1/C=C/c1cncc(-c2nn[nH]n2)c1", "inhibition": 9.68}, {"smiles": "Nc1nc(-c2ccc3c(c2)C(=Cc2cc(Br)c(O)c(Br)c2)C(=O)N3)cs1", "inhibition": 9.94}, {"smiles": "COc1cccc(-n2ncc3c(N/N=C/c4cccc(F)c4)ncnc32)c1", "inhibition": -0.72}, {"smiles": "COC(=O)Nc1nc2cc(Oc3ccc(NC(=O)Nc4cccc(C(=O)O)c4)cc3)ccc2[nH]1", "inhibition": 0.44}, {"smiles": "Cc1nn(C)c2cc(N(C)c3ccnc(Nc4cccc(S(N)(=O)=O)c4)n3)ccc12", "inhibition": 0.83}, {"smiles": "COc1cc2ncn(-c3cc(OCc4ccccc4Cl)c(C(N)=O)s3)c2cc1OC", "inhibition": 2.74}, {"smiles": "CC(=O)Nc1cccc(C#Cc2cncnc2Nc2ccc(OCc3cccc(F)c3)c(Cl)c2)n1", "inhibition": 1.99}, {"smiles": "COc1ccc(COc2ccc(Cc3cnc(N)nc3N)cc2OC)cc1", "inhibition": 1.82}, {"smiles": "Nc1nc(-c2ccccn2)c(-c2ccc3ncccc3n2)s1", "inhibition": -0.44}, {"smiles": "CC1=C(C(=O)Nc2ccc3[nH]ncc3c2)C(c2ccc3ccccc3c2)CC(=O)N1", "note": "(stereo not drawn)", "inhibition": 1.12}, {"smiles": "Cn1cc(C=C2C(=O)Nc3cccnc32)c2ccccc21", "inhibition": -1.82}, {"smiles": "COc1ccc(-c2coc3ncnc(N)c23)cc1", "inhibition": -2.61}, {"smiles": "CS(=O)(=O)CCNCc1nc(-c2ccc3ncnc(Nc4ccc(F)c(Cl)c4)c3c2)cs1", "inhibition": -0.09}, {"smiles": "O=C1Nc2ccc(C(=O)c3ccco3)cc2C1=Cc1cc(Cl)c(O)c(Cl)c1", "inhibition": 21.3}, {"smiles": "COc1cc2ncn(-c3cc(O[C@H](C)c4ccccc4Cl)c(C(N)=O)s3)c2cc1OC", "inhibition": 2.69}, {"smiles": "CS(=O)(=O)CCN(CC#N)Cc1ccc(-c2ccc3ncnc(Nc4ccc(OCc5cccc(F)c5)c(Cl)c4)c3c2)o1", "inhibition": 1.13}, {"smiles": "CC(C)=Cc1cccc2c1/C(=N/Nc1ccc(S(N)(=O)=O)cc1)C(=O)N2", "inhibition": 3.21}, {"smiles": "CCn1c(-c2nonc2N)nc2c(C#CC(C)(C)O)nc(OC[C@@H](N)c3ccccc3)cc21", "inhibition": 1.94}]}, {"target": "Tyrosine-protein kinase Srms (Homo sapiens) (UniProt Q9H3Y6)", "conditions": "at 1 µM", "units": {"inhibition": "%"}, "values": [{"smiles": "Nc1ncnc2occ(-c3ccc(NC(=O)Nc4cc(C(F)(F)F)cc(C(F)(F)F)c4)cc3)c12", "inhibition": -0.05}, {"smiles": "CCn1c(-c2nonc2N)nc2c(N3CCCC3)nccc21", "inhibition": 0.26}, {"smiles": "CCn1c(-c2nonc2N)nc2cnc(Oc3cccc(NC(=O)c4ccc(OCCN5CCOCC5)cc4)c3)cc21", "inhibition": -0.69}, {"smiles": "COc1ccccc1Nc1ncc(-c2ccccc2)o1", "inhibition": 2.11}, {"smiles": "Cc1cccc(-c2n[nH]cc2-c2ccc3ncccc3n2)n1", "inhibition": 3.34}, {"smiles": "CC1=C(C(=O)Nc2ccc3[nH]ncc3c2)C(c2ccc(F)cc2)NC(=O)N1", "note": "(stereo not drawn)", "inhibition": 2.69}, {"smiles": "CCCN1CCC=C(c2ccc(Nc3nc(Nc4ccccc4C(N)=O)c4cc[nH]c4n3)c(C)c2)C1", "inhibition": 0.8}, {"smiles": "CS(=O)(=O)Nc1ccc(N/C=C2\\C(=O)Nc3ccccc32)cc1", "inhibition": 1.32}, {"smiles": "CCN1CCC(CC(=O)Nc2n[nH]c3nc(-c4cccs4)c(Br)cc23)CC1", "inhibition": -0.34}, {"smiles": "CS(=O)(=O)CCNCc1ccc(-c2ccc3ncnc(Nc4ccc(OCc5cccc(F)c5)c(C(F)(F)F)c4)c3c2)o1", "inhibition": -1.42}, {"smiles": "COc1ccc(-c2nn3ncccc3c2-c2ccnc(Nc3ccc(Cl)c(C(F)(F)F)c3)n2)cc1", "inhibition": 1.79}, {"smiles": "c1cnn2ncc(-c3ccnc(Nc4ccc5c(c4)OCCO5)n3)c2c1", "inhibition": 1.78}, {"smiles": "CCn1c(-c2nonc2N)nc2cncc(C(=O)N3CC[C@H](N)C3)c21", "inhibition": -0.65}, {"smiles": "NCc1ccc(-c2nc(-c3ccc(Cl)c(O)c3)c(-c3ccncc3)[nH]2)cc1", "inhibition": 21.7}, {"smiles": "COc1cc2ncn(-c3cc(OCc4ccccc4C(F)(F)F)c(C(N)=O)s3)c2cc1OC", "inhibition": -0.81}, {"smiles": "COc1ccc(-c2ccncc2)cc1C(N)=O", "inhibition": -5.88}, {"smiles": "Cc1cc(O)cc(C)c1/C=C/c1cncc(-c2nn[nH]n2)c1", "inhibition": 48.1}, {"smiles": "Nc1nc(-c2ccc3c(c2)C(=Cc2cc(Br)c(O)c(Br)c2)C(=O)N3)cs1", "inhibition": 53}, {"smiles": "COc1cccc(-n2ncc3c(N/N=C/c4cccc(F)c4)ncnc32)c1", "inhibition": 2.55}, {"smiles": "COC(=O)Nc1nc2cc(Oc3ccc(NC(=O)Nc4cccc(C(=O)O)c4)cc3)ccc2[nH]1", "inhibition": 0.74}, {"smiles": "Cc1nn(C)c2cc(N(C)c3ccnc(Nc4cccc(S(N)(=O)=O)c4)n3)ccc12", "inhibition": 9.11}, {"smiles": "COc1cc2ncn(-c3cc(OCc4ccccc4Cl)c(C(N)=O)s3)c2cc1OC", "inhibition": 7.95}, {"smiles": "CC(=O)Nc1cccc(C#Cc2cncnc2Nc2ccc(OCc3cccc(F)c3)c(Cl)c2)n1", "inhibition": 6.25}, {"smiles": "COc1ccc(COc2ccc(Cc3cnc(N)nc3N)cc2OC)cc1", "inhibition": 1.88}, {"smiles": "Nc1nc(-c2ccccn2)c(-c2ccc3ncccc3n2)s1", "inhibition": -2.72}, {"smiles": "CC1=C(C(=O)Nc2ccc3[nH]ncc3c2)C(c2ccc3ccccc3c2)CC(=O)N1", "note": "(stereo not drawn)", "inhibition": 1.41}, {"smiles": "Cn1cc(C=C2C(=O)Nc3cccnc32)c2ccccc21", "inhibition": 0.18}, {"smiles": "COc1ccc(-c2coc3ncnc(N)c23)cc1", "inhibition": -2.53}, {"smiles": "CS(=O)(=O)CCNCc1nc(-c2ccc3ncnc(Nc4ccc(F)c(Cl)c4)c3c2)cs1", "inhibition": 1.81}, {"smiles": "O=C1Nc2ccc(C(=O)c3ccco3)cc2C1=Cc1cc(Cl)c(O)c(Cl)c1", "inhibition": 59.7}, {"smiles": "COc1cc2ncn(-c3cc(O[C@H](C)c4ccccc4Cl)c(C(N)=O)s3)c2cc1OC", "inhibition": 6.05}, {"smiles": "CS(=O)(=O)CCN(CC#N)Cc1ccc(-c2ccc3ncnc(Nc4ccc(OCc5cccc(F)c5)c(Cl)c4)c3c2)o1", "inhibition": -1.83}, {"smiles": "CC(C)=Cc1cccc2c1/C(=N/Nc1ccc(S(N)(=O)=O)cc1)C(=O)N2", "inhibition": 4.02}, {"smiles": "CCn1c(-c2nonc2N)nc2c(C#CC(C)(C)O)nc(OC[C@@H](N)c3ccccc3)cc21", "inhibition": 5.92}]}]}
